Test results: PubChem BioAssay (NCI)
Where “and” joins values, the source holds several entries; their conditions need not be identical. Identical values can stand only once. This is part of a sample that, as a whole, favours compounds with a hit. Of some 83,000 tested, about 20% had one in any assay.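 Single-dose data. Exposure time 48 hours. Values below 10 considered active.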 A number with no mark means an inactive call. Calls of active or inactive are those of the source.

What follows are compounds tested on HL-60(TB) leukemia (assay: NCI-60 one-dose screen, 48 h (100 = growth as untreated, 0 = no growth, -100 = all killed)). Conditions: 10 µM unless noted.
With `COc1ccc(C2N(c3ccc(Br)cc3)N=C(C(C)=O)N2[C@H]2[C@H](OC(C)=O)O[C@H](COC(C)=O)[C@@H](OC(C)=O)[C@@H]2OC(C)=O)cc1` (stereo partly drawn) the growth was 23.7%. For `Cc1nn(-c2ccccc2)c2nc(C)n(C(=O)N/N=C/c3cccc([N+](=O)[O-])c3)c(=O)c12`, the growth was 74%. With `N#Cc1c(NC(=O)c2ccc(C(F)(F)F)cc2)sc2c1CCC(O)=C2` the growth was 6.28% (active). `COc1c(F)ccc(C(=O)Nc2ccc3nc(NC(=O)C4CCCN(S(=O)(=O)c5ccc(C(C)(C)C)cc5)C4)sc3c2)c1F` (stereo not drawn) showed a growth of 66.9%. With `O=c1[nH]c2ccccc2cc1CSc1nccc(-c2ccc3ccccc3c2)n1` the growth was 50.7%. In the case of `O=c1ccc(Cn2c(C(F)(F)F)cc3c(Cl)ncnc32)c[nH]1`, the growth is reported as -20.6% (active). For `O=C(Nc1ccc(-c2ccc3c(c2)NC(=O)/C3=C\c2ccc[nH]2)cc1)Nc1ccc(Cl)c(C(F)(F)F)c1`, the growth was 4.76% (active). For `COc1ccc(-c2cc(-c3cc(C(=O)c4ccc(Br)cc4)n4ccc(C)cc34)nc(N)c2C#N)cc1`, the growth was 96.6%. For `O=C(c1ccccc1)n1ccc(-c2cc3cc(Br)ccc3oc2=O)n1`, the growth was -13.5% (active). `CC(C)(C)c1ccc(OCc2nc3ccccc3n2-c2cccc(N)c2)cc1` was tested, and the growth was 67.8% and 98.6%. `O=C(c1ccc(Cl)cc1)C1[C@H](c2ccccc2Br)[C@@H](c2ccccc2)NC12C(=O)Nc1ccccc12` (stereo partly drawn) was tested, and the growth was -2.22% (active). `CC1(C)CC[C@]2(C(=O)Nc3ccc(F)cc3)CC[C@]3(C)C(=CCC4[C@@]5(C)C[C@@H](O)[C@H](O)[C@@](C)(CO)C5CC[C@]43C)C2C1` (stereo partly drawn) was tested, and the growth was -11.7% (active). `COc1ccc(N(C)c2cc(C#N)nc3ccccc23)cc1N` was tested, and the growth was -10% (active). `COc1sc(/C=N/NC(=O)c2[nH]c3ccc(Br)cc3c2-c2ccccc2)cc1Br` was tested, and the growth was -37.7% (active). In the case of `COc1cc(C2CC(c3ccc(Oc4ccc(Cl)cc4)cc3)=NN2c2nc(-c3ccc(Cl)cc3)c(C#N)c(N3CCOCC3)n2)cc(OC)c1OC` (stereo not drawn), the growth is reported as 102%. For `COc1ccc(C=CC(=O)c2ccc(-n3c(C)nc4c(cnn4-c4ccccc4)c3=O)cc2)cc1`, the growth was 44.7%. With `C=C1CC[C@@H]2[C@]3(C)COC(c4cn[nH]c4-c4ccc(F)cc4)O[C@@H]3CC[C@@]2(C)[C@@H]1C/C=C1/C(=O)OCC1O` (stereo partly drawn) the growth was -21.7% (active). Work on `COC(=O)c1c(C(=O)OC)c2ccc3c4ccccc4ccc3n2c1C(=O)C(C)Br` (stereo not drawn) yielded a growth of 39%. `N#Cc1c(-c2cccc3ccccc23)cc(-c2cccc(OCC(=O)O)c2)[nH]c1=O` showed a growth of 82.2%. `CN1C(=O)N(C)C2SC(N/N=C/c3ccccc3)=NC21` (stereo not drawn) was tested, and the growth was 8.73% (active). `Cn1cc(-c2cc(N)n3nc(-c4c[nH]c5ccccc45)cc3n2)c2cc(Cl)ccc21` was tested, and the growth was -16.2% (active). Work on `COc1cc2c(c(OC)c1OC)C(=O)CC(c1cccc(NC(=O)c3cc(NC(=O)[C@@H](N)CO)ccc3C)c1)O2` (stereo partly drawn) yielded a growth of 101%. `N#Cc1c(-c2cccnc2)cc(-c2ccc3ccccc3c2)[nH]c1=O` showed a growth of 72.6%. In the case of `Cc1sc(C(NC(=O)OCCn2c([N+](=O)[O-])cnc2C)C(F)(F)Cl)nc1-c1ccc(OC(F)(F)F)cc1` (stereo not drawn), the growth is reported as -6.23% (active). In the case of `NS(=O)(=O)c1ccc(N2N=C(c3ccc(NC(=O)Nc4ccccc4)cc3)CC2c2ccc(Br)cc2)cc1` (stereo not drawn), the growth is reported as -4.8% (active). With `Cn1cc(-c2nc(N)nnc2-c2c[nH]c3ccccc23)c2cc(Br)cnc21` the growth was 4.17% (active). With `O=C1NC2C=CC=CC2/C1=C1/SC(=S)N(C2CC(=O)N(c3ccc(Br)cc3)C2=O)C1=O` (stereo not drawn) the growth was 58.9%. With `COc1ccc(CN2[C@@H](C(=O)NCc3ccc(C(=O)NO)cc3)Cc3c([nH]c4ccccc34)[C@@H]2C)cc1` the growth was -5.52% (active). `O=C(CSc1nnc(-c2ccc3nc(-c4ccccc4)[nH]c3c2)o1)Nc1ccc(Cl)cc1` gave a growth of 46.7%. `Nc1ccc(-c2ccc3ncnc(N4CCc5cc(F)c(Cl)cc54)c3c2)cn1` was tested, and the growth was 22.8%. With `N#Cc1c(-c2cccc(O)c2O)cc(-c2ccc3ccccc3c2)[nH]c1=O` the growth was 56.6%. `N#Cc1c(-c2ccc(F)cc2)nc(SCc2ccc([N+](=O)[O-])cc2)nc1N1CCOCC1` showed a growth of 82.7%. `CC1=C(C(=O)OCc2ccccc2)C(c2c(O)cc(O)cc2O)n2c(nc3ccccc32)N1` (stereo not drawn) was tested, and the growth was 27.2%.
